Format in all cases: functional
Test [1] has as its target Solute carrier family 2, facilitated glucose transporter member 1 (Homo sapiens) (UniProt P11166). Kind of test: ST_JUDE_LEISH: Cytotoxicity at 2uM final concentration against transgenic Leishmania Mexicana promastigotes LmGLUT1 that are glucose transport deficient and complemented with the human glucose transporter GLUT1. Activity is measured by DNA content using SYBR green in vitro.

For test [2], the target named is Hexose transporter 1 (Plasmodium falciparum) (UniProt O97467). Description: ST_JUDE_LEISH: Cytotoxicity at 2uM final concentration against transgenic Leishmania Mexicana promastigotes LmPfHT that are glucose transport deficient and complemented with the Plasmodium falciparum hexose transporter. Activity is measured by DNA content using SYBR green in vitro.
Test [3] addresses Glucose transporter (Leishmania mexicana) (UniProt O61059). Kind of test: ST_JUDE_LEISH: Cytotoxicity at 2uM final concentration against transgenic Leishmania Mexicana promastigotes LmGT2 that are glucose transport deficient and complemented with the L. Mexicana glucose transporter 2. Activity is measured by DNA content using SYBR green in vitro.

This passage reports inhibition results from ChEMBL document CHEMBL3433997, “St. Jude Leishmania screening dataset” (2016).

Usually inhibition stands for the relative decrease from the control value, in per cent.

Each structure is given as a SMILES string.

Solute carrier family 2, facilitated glucose transporter member 1 (Homo sapiens), sequence (P11166 whole entry): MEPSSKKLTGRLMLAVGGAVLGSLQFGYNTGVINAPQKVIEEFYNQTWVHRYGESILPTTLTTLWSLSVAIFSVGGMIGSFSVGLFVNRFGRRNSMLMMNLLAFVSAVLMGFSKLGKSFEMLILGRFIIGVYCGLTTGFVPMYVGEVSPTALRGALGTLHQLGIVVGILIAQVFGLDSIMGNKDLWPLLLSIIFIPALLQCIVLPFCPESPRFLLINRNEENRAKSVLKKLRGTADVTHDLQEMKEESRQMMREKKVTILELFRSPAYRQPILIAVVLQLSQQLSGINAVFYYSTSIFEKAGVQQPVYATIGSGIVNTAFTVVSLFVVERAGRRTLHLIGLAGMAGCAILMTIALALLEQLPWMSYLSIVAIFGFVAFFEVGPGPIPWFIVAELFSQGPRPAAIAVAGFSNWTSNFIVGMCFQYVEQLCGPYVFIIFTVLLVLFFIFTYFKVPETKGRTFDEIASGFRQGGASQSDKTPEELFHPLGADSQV

For `COc1ccc2nccc([C@@H](O)CN3CCC(NCc4nc5c(cc4Cl)OCC(=O)N5)C(F)C3)c2c1` (stereo not given in full), the inhibition came out at 1.37% in test [1], 0.56% in test [2] and 0.2% in test [3].

For `CCOc1ccc2ccccc2c1CNCCCCCCNCc1c(OCC)ccc2ccccc12`, the inhibition in test [1] is 7.3%; in test [2], 6.69%; in test [3] it was 4.92%.

As for `COc1ccc(CNC2Cc3ccccc3C2)cc1-c1ccc(S(=O)(=O)NCCc2ccccn2)s1`, the inhibition was 0.76% in test [1], 0.03% in test [2] and 2.04% in test [3].

For `FC(F)(F)c1cccc(CCNc2nccc(NCc3ccccc3Cl)n2)c1`, the inhibition is 5.73% in test [1], 4.26% in test [2] and 0.1% in test [3].

Regarding `O=C(Nc1cc(Cl)cc(Cl)c1)c1cnn(-c2ccc(F)cc2)c1C1CCNCC1`, the figures for the inhibition in test [1], in test [2] and in test [3] were -0.33%, -0.39% and 1.72%, respectively.

Turning to `O=[N+]([O-])c1ccc(C=NNc2nc(Nc3ccccc3)nc(Nc3ccccc3)n2)o1`, the inhibition is 13.4% in test [1], 18.9% in test [2] and 2.58% in test [3].

Take `CC(=O)N1N=C(c2[nH]c3ccc(Br)cc3c2C)OC1c1ccccc1` (stereo not given): the inhibition in test [1] worked out at 4.69%; in test [2] it was 4.06%; in test [3], 3.6%.

In the case of `COc1c(C2CCN(CCN3CCC(NC(=O)c4ccc(-c5ccc(C(F)(F)F)cc5)cc4)CC3)CC2)ccc2c1CCCC2`, the values for the inhibition in test [1], in test [2] and in test [3] were 0.78%, 1.26% and 0.67%, respectively.

Turning to `CCOc1cc(C)ccc1C1CCN(CCCCNC(=O)c2nc(-c3ccc(C(F)(F)F)cc3)[nH]c2C)CC1`, the inhibition is 1.65% in test [1], 0.72% in test [2] and -0.05% in test [3].

For the compound `Cn1ccnc1Sc1ncccc1[N+](=O)[O-]`, the figures for the inhibition in test [1], in test [2] and in test [3] were -2.32%, 0.92% and 1.8%, respectively.

On to `Oc1ccccc1CNCc1ccc(-c2cnc(N3CCCC(c4ccccc4)C3)nc2)cc1` (stereo not given), for which the inhibition in test [1] came out at 3.52%; in test [2], 2.64%; in test [3] it was 9.12%.

For the compound `O=C(Nc1cccc(CN2CCCN(Cc3ccc4c(c3)OCO4)CC2)c1)c1ccc2ccccc2c1`, the results for the inhibition in test [1], in test [2] and in test [3] were 1.49%, 1.31% and -7.63%, respectively.

With `COc1ccc2c(NN=Cc3ccccn3)ccnc2c1`, the inhibition was 13.7% in test [1], 11.8% in test [2] and 11.3% in test [3].

As to `O=C(Nc1ccc(Cl)cc1)c1ccc(CN2CCCN(Cc3ccsc3)CC2)cc1`, the figures for the inhibition in test [1], in test [2] and in test [3] were 2.78%, 1.42% and 7.21%, respectively.

Regarding `Cc1cccc2nc(-c3ccc(-c4cccc(C(=O)NCCc5cn(C)cn5)c4)s3)[nH]c12`, the figures for the inhibition in test [1], in test [2] and in test [3] were 1.8%, 1.96% and 1%, respectively.

Turning to `CCCc1ccc(NC(=O)c2ccc(CN3CCCN(Cc4ccc(OC)cc4)CC3)cc2)cc1`, the inhibition in test [1] was -1.19%; in test [2], -0.55%; in test [3] it was -0.74%.

`CCNCCCC(C)Nc1ccnc2cc(Cl)ccc12` (stereo not given): the inhibition was -2.28% in test [1], -2.68% in test [2] and -2.34% in test [3].

As to `CCc1nc2nc(C)cc(Nc3ccc4c(c3)OCCO4)n2n1`, the inhibition in test [1] was 2.89%; in test [2], 4.78%; in test [3], -3.9%.

For `CC(=O)Oc1cc(C)ccc1C1CCN(CCCCNC(=O)c2ccc(NC(=O)c3ccc(Cl)cc3)cc2)CC1`, the values for the inhibition in test [1], in test [2] and in test [3] were 1.6%, 1.07% and 1.52%, respectively.

On to `O=C(NC(=O)c1ccccc1O)c1ccccc1O`, for which the inhibition is -0.08% in test [1], 0.7% in test [2] and 0.89% in test [3].

With `COc1ccc(NC(=O)Nc2cccc(-c3cccc(-c4nc5ccccc5[nH]4)c3)c2)cc1`, the results for the inhibition in test [1], in test [2] and in test [3] were -1.96%, -0.16% and -1.98%, respectively.

In the case of `CCN(CC)CCN(Cc1ccc(-c2ccc(C(F)(F)F)cc2)cc1)C(=O)c1ccc(-c2ccc(C#N)cc2)cc1`, the inhibition is 2.48% in test [1], 0.49% in test [2] and 2.37% in test [3].

In the case of `COc1ccc(NC(=O)c2ccc(-c3ccc(-c4cccnc4)cc3)c(C)c2)cc1OCCN(C)C`, the inhibition in test [1] was 1.47%; in test [2] it was 1.09%; in test [3] it was 0.84%.

As to `Cc1cc(Nc2cccc(C(F)(F)F)c2)nc(NCc2ccccc2)n1`, the inhibition in test [1] amounted to 29.6%; in test [2], 42.8%; in test [3], 10.1%.

Turning to `O=C(NCc1cccc2ccccc12)c1ccc(CNC2CCN(Cc3ccccc3)CC2)cc1`, the inhibition in test [1] is 1.65%; in test [2], 2.12%; in test [3], 4.22%.

For `CCN(CC)CCON=Cc1cc(C)c2[nH]c3ccc(OCc4ccccc4)cc3c2c1C`, the results for the inhibition in test [1], in test [2] and in test [3] were -1.13%, 0.92% and -2.27%, respectively.

With `CCCCNC(=O)c1[nH]c2c(NC(=O)COc3ccccc3)cccc2c1-c1cccc(NC(=O)C(N)CO)c1` (stereo not given), the inhibition in test [1] is 10.1%; in test [2], 9.02%; in test [3], 7.27%.

`Cc1cc(=NN=Cc2ccccc2F)c2cc(F)ccc2[nH]1`: the results for the inhibition in test [1], in test [2] and in test [3] were 1.79%, 3.14% and 0.82%, respectively.

For the compound `CC(CC(=O)NCC1(c2ccc(F)cc2Cl)CCOCC1)C(=O)c1ccc(Cl)cc1` (stereo not given), the inhibition is 0.34% in test [1], 1.23% in test [2] and 1.88% in test [3].

Regarding `CC(CNC(=O)[C@H]1CNCCN1C(=O)CCCc1ccccc1)c1ccccc1` (stereo not given in full), the inhibition in test [1] is 0.97%; in test [2] it was -1.25%; in test [3], -0.23%.

`Nc1nc(NCC2CCC(CNS(=O)(=O)c3cccc4ccccc34)CC2)nc2ccccc12` (stereo not given): the inhibition in test [1] worked out at 7.11%; in test [2] it was 3.12%; in test [3] it was 1.21%.

For the compound `Cc1ccc(CNC(=O)[C@H](Cc2ccccc2)Nc2cc(C)nc(NCc3ccccc3C)n2)cc1`, the inhibition was 5.69% in test [1], 5.01% in test [2] and 2.6% in test [3].

`Cn1nccc1C(=O)NCCNCc1cccc(-c2ccc(-c3nc4cc(C(F)(F)F)ccc4[nH]3)s2)c1`: the inhibition came to 16.3% in test [1], 15.5% in test [2] and 14.6% in test [3].

Turning to `CC1(C)NC(N)=NC(=N)N1OCCCCCOc1ccccc1`, the inhibition in test [1] was 0.42%; in test [2] it was 0.8%; in test [3] it was 1.28%.

On to `CCCOc1c(CCNCCCCNCCc2ccc3ccccc3c2OCCC)ccc2ccccc12`, for which the inhibition in test [1] was determined as 60.8%; in test [2] it was 13.6%; in test [3], 40.1%.
